# Assay outcomes (PubChem)
# An excerpt weighted towards active compounds, which were near 3.2% of everything screened.
# Kir21 inh: Kir2.1 (mouse) channel inhibition | B-score at 10 µM | hit rate 0.85% among 310,000 | HEK293-Kir2.1, FluxOR thallium flux fluorescence; stronger effect = lower value | AID 1672;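 active means fluorescence ratio B-score at or below minus 3 SD of library scores, with starting-brightness B-score within 2 SD, cut at about -4.2 in these data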;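 further: channel flux triggered by added potassium and thallium sulfate stimulus; B-score of peak minus minimum fluorescence over baseline after thallium stimulus; more negative B-score means stronger Kir2.1 block with less thallium influx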
# TMEM16A inh: mouse TMEM16A channel inhibition, primary screen; normalized B-score (activity score, 25-100; higher = stronger inhibition) at 10 µM; HEK293 TMEM16A/YFP iodide influx fluorescence, ionomycin; hit rate 1.2% among 310,000;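 active means ratio plate-corrected score three or more library SD toward inhibition, starting fluorescence score within five deviations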;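 further: score derived from kinetic fluorescence span divided by baseline fluorescence per well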
# Rce1 inhib: yeast Ras-converting enzyme inhibition. Q03530. yeast membranes, quenched prenylated peptide cleavage fluorescence. calls only. hit rate 0.27% among 290,000. AID 2563;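 active means fall in fluorescence gain of 50% or more versus controls, with final raw signal at or below 3038400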;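 further: plate controls were neutral control wells for no effect and wells lacking membranes for full effect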
# Target sequence (Q03530 whole entry, looked up): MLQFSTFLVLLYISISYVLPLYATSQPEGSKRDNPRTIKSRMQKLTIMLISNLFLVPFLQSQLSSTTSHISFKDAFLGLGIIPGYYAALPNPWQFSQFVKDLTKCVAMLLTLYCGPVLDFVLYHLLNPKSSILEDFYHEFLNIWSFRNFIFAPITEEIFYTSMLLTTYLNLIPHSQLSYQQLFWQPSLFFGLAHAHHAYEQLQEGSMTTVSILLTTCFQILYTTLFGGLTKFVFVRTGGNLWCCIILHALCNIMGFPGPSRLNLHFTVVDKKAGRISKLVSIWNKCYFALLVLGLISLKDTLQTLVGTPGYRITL
# ANO1 activ: mouse TMEM16A channel activation, primary screen. Q8BHY3. HEK293 TMEM16A/YFP-H148Q/I152L, iodide quench fluorescence; stronger effect = lower value. B-score at 10 µM. hit rate 0.3% among 340,000. AID 623877;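 active means fluorescence-ratio B-score plate-corrected deviation score at least 3 library SD below zero, with starting fluorescence score within 5 deviations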;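 further: channel opened by trigger with iodide after compound preincubation; score built on the fluorescence ratio of max minus min over baseline; more negative score means more quench and so TMEM16A activation or potentiation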
# CHT allo act: allosterically activates the human high affinity choline transporter. hit rate 0.49% among 310,000. CHT-expressing cells, membrane potential dye, choline EC20; stronger effect = higher value; LV-AA mutant CHT in HEK293 cells. Q9GZV3. B-score at 10 µM. AID 488977;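 active means initial fluorescence not abnormally high and integrated response B-score, plate-corrected, over 3 SD above library mean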
# CHT block: inhibitors of human choline transporter CHT | AID 488975 | CHT-expressing cells, membrane potential dye, choline response; stronger effect = lower value | hit rate 0.86% among 310,000 | B-score at 10 µM | Q9GZV3;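 active means B-score over 3 SD under the library average, and starting fluorescence ratio not unusually high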;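 further: choline stimulus applied at its EC90 after an EC20 pre-addition; B-score computed on integrated fluorescence ratio after choline addition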
# Active calls of the source: *; i = inactive; x = no result shown; + = active, no number.
SMILES,Kir21 inh,TMEM16A inh,Rce1 inhib,ANO1 activ,CHT allo act,CHT block
COc1cccc2cc(C(=O)N3CCC(C)CC3)c(=O)oc12,0.96,i,i,i,i,i
CCc1ccc(OCCCCN(C)Cc2ccccc2)cc1,-6.1*,i,i,i,i,i
Nc1c(Cl)cc(C2=NCCn3nc4cc(C(F)(F)F)ccc4c32)cc1Cl,0.51,i,+,i,i,i
CCOC(=O)c1c(CC(C)C)csc1NC(=O)C(C)C,x,25*,i,i,i,i
CC(C)(C)NC(=O)/C(=C\C=C\c1ccccc1)NC(=O)c1ccc([N+](=O)[O-])cc1,-0.64,i,x,i,i,i
COc1ccc(CCNC(=O)CSc2ccc3ccccc3c2)cc1OC,-6.9*,i,i,i,i,i
O=[N+]([O-])c1ccccc1Sc1nccn1Cc1ccccc1,-4.9*,i,i,i,i,i
Nc1ccc(/C=C/C(=O)c2cccs2)cc1,-3.2,i,i,-5.7*,i,i
COc1ccc(CCN(Cc2nc3ccccc3c(=O)[nH]2)C(=O)C2CC2)cc1,-3,i,i,i,i,i
CC(Oc1ccccc1)C(=O)N1CCCc2ccccc21 (stereo not drawn),-5.5*,i,i,i,i,i
COc1cc(/C=C2/C(=O)NN(c3ccc(Cl)cc3)C2=O)cc(Br)c1O,0.72,i,i,-6.2*,i,i
Nc1nc(CSCc2ccccc2)nc(N2CCOCC2)n1,-0.83,i,i,-15*,i,i
CC(C)=CC1C(C(=O)Nc2ccc(S(=O)(=O)N3CCOCC3)cc2)C1(C)C (stereo not drawn),0.68,i,i,-4.9*,i,i
O=c1[nH]nc(SC2CCCCC2)c(=O)[nH]1,x,x,x,i,x,x
CCOc1cc(CNS(=O)(=O)c2ccc3c(c2)CC(=O)N3C)cc(OCC)c1OCC,0.02,i,i,-5.2*,i,i
COc1cc(C)c(C)cc1S(=O)(=O)N1CCCCC1c1cccnc1 (stereo not drawn),-0.58,i,i,-6*,i,i
Cc1cccc(C2(c3cccc(C)c3)CC2C(=O)Nc2ccc([N+](=O)[O-])cc2O)c1 (stereo not drawn),-1.6,100*,i,i,i,i
Cc1cc(NC(=S)NC(=O)c2ccco2)c2ccccc2n1,-3,i,i,i,i,i
O=C(CN1CCSC1=O)N1CCN(S(=O)(=O)c2ccccc2)CC1,x,x,x,i,x,x
COc1ccc(/C=C2\CCc3ccccc3C2=O)cc1O,0.36,i,i,i,i,i
Cc1csc(NC(=O)Cc2nn(C)c(=O)c3ccccc23)n1,0.04,25*,i,i,i,i
CCOC(=O)c1c(-c2ccccc2)oc2ccc(O)c(CN3CCN(C)CC3)c12,-9.3*,i,i,i,i,i
O=[N+]([O-])c1cc(S(=O)(=O)N2CCCC2)ccc1NN=C1CCCCC1,-2,i,+,i,i,i
C#CCOCCOCCOCCNc1nc(N2CCN(C(=O)CCCCCCCCCCNC(=O)[C@@H](CCC(=O)O)n3cc(CCCCCN)nn3)CC2)nc(N2CCN(C(=O)CCCCCCCCCCNC(=O)[C@H]([C@@H](C)CC)n3cc(CCCCCN)nn3)CC2)n1,x,i,x,i,i,i
Cc1cc(C)cc(C(=O)NCC(=O)OCC(=O)NCc2ccco2)c1,-1.4,i,i,i,i,i
SMILES,Kir21 inh,TMEM16A inh,Rce1 inhib,ANO1 activ,CHT allo act,CHT block
CCCOC(=O)c1ccc(Oc2c(-c3ccc(OCC)cc3O)n[nH]c2C)cc1,0.2,i,i,i,i,i
CC(CC(=O)NCc1ccco1)S(=O)(=O)c1ccc2c(c1)CCN2C(=O)C1CC1 (stereo not drawn),1.1,i,i,i,i,i
O=C1NC2(CCCCC2)OC12CCCCC2,x,x,x,i,x,x
COc1ccc(O)c(C(=O)c2cc(C#N)c(=O)n(-c3ccc(Cl)cc3)c2)c1,0.62,i,i,-4.6*,i,i
Cc1ccc(Cn2ncc3c(N4CCN(C)CC4)ncnc32)cc1,1.4,i,i,i,i,i
O=C(Nc1cccc(C(F)(F)F)c1)C(SCCO)c1ccccc1 (stereo not drawn),-1.3,i,i,i,i,i
O=CC(O)C1OC(=O)C(O)C1O (stereo not drawn),x,x,x,i,x,x
Cc1cc(NS(=O)(=O)c2ccc(NC(=O)C(C(C)C)N3C(=O)c4ccccc4C3=O)cc2)nc(C)n1 (stereo not drawn),-0.1,i,i,i,i,i
COc1ccc(CNCCC(c2ccc(OC(C)C)cc2)c2ccccc2OC)cc1OC (stereo not drawn),-3.3,i,i,i,i,i
CCC(C(=O)Nc1cc(C)cc(C)n1)c1ccccc1 (stereo not drawn),1.3,i,i,i,i,i
CCOc1cc(N2CCOCC2)c(OCC)cc1NC(=O)Cc1ccccc1OC,0.62,i,i,i,i,i
O=C(CSc1ncnc2nc[nH]c12)c1ccc(Cl)cc1,-0.46,i,i,i,i,i
CCCCOC(=O)Cn1c(=O)n(CC(=O)OCCCC)c2ccccc21,-6.1*,i,i,i,i,i
COc1cc(COCC(O)CN2CCc3ccccc3C2)cc(OC)c1OC (stereo not drawn),0.03,i,x,i,i,i
Cc1ccc(SCC(=O)NC(=O)NC2CCCC2)c(C)c1,x,x,x,i,x,x
CC(C)(Oc1ccc(Cl)cc1)C(=O)OCc1nc2ccsc2c(=O)[nH]1,0,i,i,i,i,i
Cn1c(CNc2ccc(Cl)cc2)nnc1SCc1ccccc1,-0.26,i,i,i,i,i
N#Cc1nc(-c2ccccc2Cl)oc1NCc1ccco1,-0.53,i,i,-4.7*,i,i
NS(=O)(=O)c1ccc(NC(=O)c2cc(Cl)ccc2Cl)cc1,-2.1,i,i,-5.5*,i,i
CC[n+]1c(/C=C/c2ccc(OC)c(OC)c2)ccc2ccccc21,0,i,i,i,i,i
O=c1c2ccccc2[nH]c(=S)n1CCCN1CCC(Cc2ccccc2)CC1,-1.2,i,i,i,i,i
C#CCOCCOCCOCCNc1nc(N2CCN(C(=O)CCCCCCCCCCNC(=O)Cn3cc(C[C@@H](C)O)nn3)CC2)nc(N2CCN(C(=O)CCCCCCCCCCNC(=O)[C@H](CCCN=C(N)N)n3cc(C[C@@H](C)CC)nn3)CC2)n1,x,i,i,-26*,i,i
O=C(Cc1ccccc1F)Nc1nc(-c2cccs2)cs1,-0.11,25*,i,i,i,i
Cc1nc2c(s1)sc1ccccc12,-0.19,i,i,i,i,i
Cc1ccc(NC(=O)C(C)OC(=O)Cc2c[nH]c3ccccc23)cc1 (stereo not drawn),-6.6*,i,i,i,i,i
